Data reported in PubChem BioAssay (EPA / NIEHS).
Inconclusive results are not listed. The source made the active and inactive calls. How the source made its calls: active means hit-call score of the fitted dose curve at least 0.9, where 1 is the maximum; inconclusive means response in the unintended direction; inactive means score below 0.9.

experiment: ACEA_ER_80hr: ACEA Biosciences xCELLigence Real-Time Cell Analysis on Estrogen Receptor Agonism for Proliferation (AID 2282667); conditions: T47D proliferation, impedance (xCELLigence), 80 h
How it was run: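 T-47D cells monitored by electrical impedance (xCELLigence) with compound present throughout; 80 h timepoint, positive-direction fitting versus DMSO. Eight-point 1:4 dilutions from 100 uM final, duplicate plates.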

Row | SMILES | outcome | AC50
1 | CC(=[OH+])/C=C(/C)[O-].CC(=[OH+])/C=C(/C)[O-].CC(=[OH+])/C=C(/C)[O-].[Al] | inactive | –
2 | CC(C)CCCCCCOC(=O)c1ccccc1C(=O)OCCCCCCC(C)C | inactive | –
3 | COc1cccc(C=O)c1 | inactive | –
4 | O=C/C=C/c1ccccc1 | inactive | –
5 | CC(Br)C(=O)O (stereo not drawn) | inactive | –
6 | COc1ccc(C=O)cc1OC | – | 15.7 µM (active)
7 | CC1(C)Cc2cccc(O)c2O1 | inactive | –
8 | Cc1ccccc1C(=O)Nc1cccc(OC(C)C)c1 | inactive | –
9 | CCC(=O)c1ccccc1 | inactive | –
10 | CC(=[OH+])/C=C(/C)[O-].CC(=[OH+])/C=C(/C)[O-].CC(=[OH+])/C=C(/C)[O-].[Fe] | inactive | –
11 | CCOP(=S)(OCC)Oc1ccc(S(C)=O)cc1 (stereo not drawn) | inactive | –
12 | Nc1ccc(N=Nc2ccc(-c3ccc(N=Nc4c(S(=O)(=O)O)cc5cc(S(=O)(=O)O)c(N=Nc6ccccc6)c(O)c5c4N)cc3)cc2)c(N)c1 | inactive | –
13 | CC(=O)c1cc(C(C)(C)C)cc2c1CCC2(C)C | inactive | –
14 | COP(=O)(OC)O/C(=C\Cl)c1cc(Cl)c(Cl)cc1Cl | inactive | –
15 | CCC[CH2][Sn]([CH2]CCC)([CH2]CCC)[O]C(=O)c1ccccc1 | inactive | –
16 | Cl/C=C\C[N+]12CN3CN(CN(C3)C1)C2 | inactive | –
17 | CCOP(=S)(OCC)Oc1nc(Cl)c(Cl)cc1Cl | inactive | –

Row | SMILES | outcome | AC50
18 | CC(=O)OC(c1ccccc1)C(Cl)(Cl)Cl (stereo not drawn) | inactive | –
19 | C=CC#N | inactive | –
20 | COc1ccc(OC)c(C=O)c1 | inactive | –
21 | O=P(O)(O)c1ccccc1 | inactive | –
22 | CCCCC(CC)CO[N+](=O)[O-] (stereo not drawn) | inactive | –
23 | CCOC(=O)Nc1cccc(OC(=O)Nc2ccccc2)c1 | inactive | –
24 | CCSC(C)CC1CC(=O)C(C(CC)=NOC/C=C/Cl)=C(O)C1 (stereo not drawn) | inactive | –
25 | O=[N+]([O-])c1c(Cl)c(Cl)cc(Cl)c1Cl | inactive | –
26 | N#CCc1ccc(Cl)cc1 | inactive | –
27 | Nc1cccc(Cl)c1 | inactive | –
28 | CC(=O)C=C(C)C | – | 10.8 µM (active)
29 | CC1CCCCC1NC(=O)Nc1ccccc1 (stereo not drawn) | inactive | –
30 | Nc1ccc(-c2ccc(N)c(Cl)c2)cc1Cl | inactive | –
31 | Oc1c(I)cc(I)cc1I | inactive | –
32 | C(=NC1CCCCC1)=NC1CCCCC1 | inactive | –
33 | O=C(Cl)c1ccc(Cl)cc1 | inactive | –
